# In the supplement of paper PMC3334620:
# The full ranking holds about 33,000 sequences; the median of “E-score (-0.5 to 0.5)” is about -0.0034, and the highest 2% start at about 0.25. The full list was thinned out, with the highest values kept by preference.
# Biological target: T1, Yap3 (UniProt P38749)
# T1 sequence: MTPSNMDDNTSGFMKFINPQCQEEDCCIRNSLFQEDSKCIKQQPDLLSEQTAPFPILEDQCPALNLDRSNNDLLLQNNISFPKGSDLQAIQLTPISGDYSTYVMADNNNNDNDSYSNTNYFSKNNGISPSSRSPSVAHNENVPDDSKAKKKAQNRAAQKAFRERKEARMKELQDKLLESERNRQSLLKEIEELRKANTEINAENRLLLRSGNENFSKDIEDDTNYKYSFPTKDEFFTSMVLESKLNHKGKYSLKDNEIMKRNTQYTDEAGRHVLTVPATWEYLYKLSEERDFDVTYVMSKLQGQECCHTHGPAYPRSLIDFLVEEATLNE
# Assay: PBM E-score (8-mer binding enrichment) (E-score (-0.5 to 0.5)); higher = stronger / more preferred TF binding
# Conditions: protein concentration: 100 nM; construct: GST-full length
# Protocol: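 Universal 'all 10-mer' protein binding microarrays (Agilent AMADID 015681) probed with GST-tagged S. cerevisiae TFs (full-length or DBD) made by in vitro transcription/translation (PURExpress), about 100-200 nM. Bound TF was detected with fluorescent anti-GST. Each ungapped 8-mer (which stands for itself and its reverse complement) is scored by the PBM enrichment score (E-score), a modified Wilcoxon-Mann-Whitney statistic from -0.5 to +0.5, computed with the Universal PBM Analysis Suite. Scale: above 0.35 generally sequence-specific binding.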
row,Sequence,PBM E-score
1,TAATAAGA,0.136
2,AATATCTA,0.0725
3,GTTTCATA,0.0741
4,TAAAAACA,0.246
5,ATTAGATC,0.0781
6,CTCGAGAC,0.124
7,CTCTATCC,-0.00886
8,GTTTTAAA,0.235
9,ACGAAGAA,0.282
10,CGTGTGTA,0.172
11,CATTACAA,0.28
12,GACTAAAA,0.0994
13,CCTTACTA,0.281
14,CAATGATA,0.137
15,GGTACTGA,-0.124
16,AATTATAG,0.234
17,CGTAATTC,0.296
18,ACCAGACC,-0.206
19,AATGAAAT,0.21
20,ATTATTAA,0.378
21,AATCAATT,0.256
22,AACGTAAA,0.2
23,CGCTAACA,0.118
24,ACGACCTG,-0.18
25,GACTGCAA,-0.0662

row,Sequence,PBM E-score
1,GACGCGCC,-0.119
2,GTTATAAC,0.162
3,TAATACTA,0.367
4,ATATTATG,0.399
5,AGTGCCTC,-0.229
6,CATAATCA,0.271
7,ATGCTACC,0.0357
8,GACCAGAA,-0.00826
9,ATTGAATA,0.256
10,ATATTAAT,0.351
11,CGCACTTA,-0.0802
12,GATGACAA,0.264
13,ACATTAGT,0.0888
14,ACATTTCG,0.0557
15,GAATTATA,0.237
16,AATGGAAC,0.12
17,GCTCACAA,0.0362
18,GGATCCAA,0.138
19,CACTACTG,0.0352
20,AATCGACC,-0.00549
21,CCAGCAGA,-0.17
22,AATTCACA,0.238
23,GAAATGAC,0.259
24,ACTAAGAC,-0.0709
25,TTACAAAA,0.256

row,Sequence,PBM E-score
1,TACATGTA,0.255
2,ATGTAAGC,0.264
3,ATTATAAT,0.319
4,AATTTCCG,0.237
5,ATGAATGC,0.0737
6,AAACAAAA,0.185
7,GTCCCGGA,-0.103
8,ACAACCAC,0.0359
9,AGTACGAA,0.245
10,CGACGTAA,0.19
11,ATGAATTG,0.208
12,ATAATAAC,0.173
13,ACCGCAAA,0.109
14,CATGATTC,0.0254
15,TAATGATA,0.239
16,CAAGTTCA,-0.00101
17,ATGCGCCG,0.00281
18,CGGAGCTA,-0.142
19,CAACGGAA,0.15
20,GCGGTCGA,0.0757
21,GGAACGAC,-0.133
22,ACAGACCG,-0.0661
23,TCACAAAA,0.206
24,TAGAGGCA,-0.0959
25,AATAAAAC,0.315

row,Sequence,PBM E-score
1,CTATAAAA,0.0227
2,GAAATACA,0.0912
3,AATATGGA,0.123
4,AATGGTCA,0.26
5,ATTATCAC,0.282
6,CTTTGATC,-0.0556
7,AACAATAT,0.329
8,GTCGCACA,-0.0581
9,CTCTGCAC,-0.173
10,CGACAACG,0.0404
11,GGCGCTGA,-0.124
12,CTTAACAC,0.114
13,ACTATTAT,0.123
14,CCGCATCA,-0.0944
15,GTAACAGA,0.105
16,CGAGAGGC,-0.258
17,CCAGCCCG,-0.258
18,GTTGCATA,-0.0298
19,GTGCAGCA,-0.204
20,AACGGATT,0.233
21,GATATATC,0.133
22,GATAATAC,0.182
23,TGTAGTAA,0.128
24,AGCGTCGA,0.124
25,AACTGATT,-0.0243

row,Sequence,PBM E-score
1,CGGACTAG,-0.101
2,GCGGTAGA,0.00783
3,ACGGAGGG,-0.139
4,GAAATGCC,0.0869
5,CATAAAAC,0.0691
6,CAGCACAC,-0.173
7,AGAATCGG,-0.0519
8,GTCTTCGA,-0.122
9,ATCGTTTA,0.135
10,CCGTGGAA,-0.00863
11,AACTTGCA,0.108
12,GCGATTTA,0.0749
13,GCACACGC,-0.0783
14,TAATACAA,0.279
15,AAATTACG,0.172
16,GGACCAAC,-0.182
17,CTGACTAA,0.392
18,CATTAATG,0.212
19,TATGCGAA,0.0891
20,CAGTATGA,0.143
21,ACGCGAAT,0.106
22,CTGATCGA,-0.239
23,AATGATTC,0.115
24,CATGTGGC,0.0138
25,CTTGAAAC,0.177

row,Sequence,PBM E-score
1,AAAATATT,0.318
2,GACAGCTA,-0.119
3,ATTATGCG,0.297
4,ACCCTTTA,0.101
5,GAGTGGAA,0.0318
6,ACTATTAC,0.149
7,AAACTAAG,0.186
8,ACTAGTTC,0.0926
9,CCCCACTA,-0.135
10,AATTTTTA,0.252
11,CGCTCAAG,-0.114
12,GTGCTTTA,0.121
13,TAGCAAGA,0.0496
14,AGGACACA,0.0983
15,AACGATAG,0.116
16,GATATTAC,0.371
17,ATTTAGTC,0.167
18,GATTAGTA,0.218
19,CTACAAAA,0.0817
20,AATTTAAC,0.113
21,CAACATAC,0.0807
22,ACAAATAC,0.293
23,CAAAAATC,0.051
24,GGATATTA,0.0994
25,CACAACAA,0.0683

row,Sequence,PBM E-score
1,CCTTATTC,0.0232
2,AGTTGTGC,0.0195
3,CTGGTTGA,-0.256
4,AAAGGTCG,-0.0514
5,ATCGTAAG,0.137
6,GGGTAAAA,0.258
7,AATTAATT,0.211
8,CAGCGACG,-0.0734
9,AAATCCTT,-0.0476
10,GCGGAAAA,0.245
11,ATACCCAG,-0.0813
12,ATTGAAAT,0.263
13,AAAGGTCT,-0.0778
14,ACTACGAA,0.099
15,AAGTATAA,0.249
16,CCTACCCG,-0.174
17,ACGGTTGC,-0.0961
18,AGAGCTCC,-0.275
19,GCACTTAC,0.0227
20,AATAGTAG,0.206
21,GAGAGAAA,0.0853
22,ACACGGAA,0.0309
23,CCACCAAC,0.0331
24,ACATTGCC,-0.0211
